Assay outcomes: PubChem, National Center for Advancing Translational Sciences (NCATS)
An excerpt weighted towards active compounds, which were near 19% of everything screened.
Shiga inhibitor = Shiga toxin inhibition; Vero cells, Shiga toxin protein synthesis inhibition reporter; inhibition, % at 38.7 µM; hit rate 9.2% among 290,000; in the data active means inhibition mostly above about 28%, no sharp cut-off; inactive means mostly below about 43%; further: 0% is about no effect
CHX counter = counter-screen for Shiga toxin inhibitors: cycloheximide protein synthesis inhibition | hit rate 12% among 300,000 | max response, % | AID 2314 | cell reporter, cycloheximide protein synthesis inhibition counterscreen; in the data active means max response mostly above about 13%, no sharp cut-off; inactive means mostly below about 14%; further: read at 38.3 µM for the half of the compounds with a filed dose; 0% is about no effect
Pf growth 96h = P. falciparum growth inhibition at 96 hour, primary screen for plastid delayed-death inhibitors; P. falciparum luciferase reporter growth, 96 h; Potency, µM (top dose mostly 28.7 µM), inactives show at the top dose activity change, negative = inhibition, actives largely listed as inhibitors; hit rate 6.9% among 320,000; AID 504834; further: potency means the concentration at half of the fitted maximal effect; on the % scale 0 is the no-effect control and ±100 the full control effect
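Two-generation exposure (96 h) targets delayed-death phenotype. Reporter parasites carrying integrated firefly luciferase, in red cells at 2% hematocrit and 0.05% parasitemia final, kept at 37 C, 5% CO2; luminescence loss indicates inhibition.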
Pf growth 48h = inhibits P. falciparum growth in the first generation, 48 h; hit rate 5.9% among 310,000; Potency, µM (doses to about 28.7 µM), without a hit: at the top dose activity change, negative = inhibition, actives largely listed as inhibitors; AID 504832; P. falciparum luciferase growth in erythrocytes, 48 h; further: potency means the concentration at half of the fitted maximal effect; on the % scale 0 is the no-effect control and ±100 the full control effect
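Compounds are pin-transferred into medium, infected erythrocytes (2% hematocrit, 0.1% parasitemia final) are added, and plates sit one parasite generation at 37 C in 5% CO2. Detection reagent is then added and luminescence measured.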
LASV entry inh = blocks Lassa virus binding to or entry into cells; Lassa virus pseudotype entry inhibition, cell reporter; Potency, µM (top dose mostly 37.9 µM), for inactives: at the top dose activity change, negative = inhibition, usual class: inhibitors; hit rate 1.2% among 300,000; AID 540256; calls by dose curve; tested in HEK293 cells; further: potency means the concentration at half of the fitted maximal effect; on the % scale 0 is the no-effect control and ±100 the full control effect; nearly all actives have a fitted effect of over 50% in size
MARV entry inh = Marburg virus entry inhibition | Marburg virus pseudotyped entry inhibition, cell reporter | Potency, µM (series often up to 37.8 µM), for the others: at the highest dose activity change, negative = inhibition, actives largely listed as inhibitors | hit rate 1.8% among 300,000 | AID 540276; calls by dose curve; tested in HEK293 cells; further: potency means the concentration at half of the fitted maximal effect; on the % scale 0 is the no-effect control and ±100 the full control effect
Active calls of the source: *; i = inactive; ? = inconclusive; · = no result shown; ! = not confirmed by another sample; [ ] = dose if it differs, or a comment. Unless noted, the call rests on the fitted dose curve; in most records, active means well fitted inhibition curve with a large enough effect; inconclusive means small, poorly fitted or top-dose-only effect, or another doubt; inactive means no such curve, though single readings can be large or run the other way.

SMILES	Shiga inhibitor	CHX counter	Pf growth 96h	Pf growth 48h	LASV entry inh	MARV entry inh
COC(=O)NCC(C)OC(=O)Nc1cccc(Cl)c1 (stereo not drawn)	20.5	10.7*	?	28.4%	18.8%	?
CCCn1c(SCC(O)c2ccccc2)nc2ccccc21 (stereo not drawn)	·	·	·	·	14.9%[46.1 µM]	0.6%[46.1 µM]
CCN=C1S/C(=C\c2ccc(Sc3ccc(Cl)cc3)o2)C(=O)N1CC	2.8	0.8	47.0%	?	-16.5%	-4.1%
CCc1ccc(-c2csc(-c3c[nH]c4ccccc34)n2)cc1	38.4*	61.8*	?	91.4%	24.4%	?
O=C(C1CC1)N(CCN(C(=O)C1CC1)c1ccccc1)c1ccccc1	17.5	-6.2	-5.6%	0.0026µM*	-1.2%	-3.1%[46.1 µM]
COc1cc(C(=O)N[C@@H](Cc2c[nH]c3ccccc23)C(=O)O)cc(OC)c1OC	66.5*	34.6*	-3.2%	4.2%	-1.9%	-11.6%[46.1 µM]
CCOC(=O)CCNC(=O)N1CCCC(C(=O)c2cccc(OC(C)C)c2)C1 (stereo not drawn)	-2.4	-3.3	?	10.3%	-39.3%	-9.7%
Cc1ccc(NC(=O)Nc2cc(S(C)(=O)=O)ccc2Cl)cc1	78.0*	36.1*	150.7%	91.3%	-3.8%	11.6%[46.1 µM]
CCOC(=O)c1ccc2c(c1)N(CC(=O)Nc1ccc(CC)cc1)C(=O)c1ccccc1S2	·	·	·	·	25.3%[46.1 µM]	·
CCC1(C)Cc2c(sc3nc(SC)nc(NCCN(C)C)c23)CO1 (stereo not drawn)	-10.4	-2.4	3.7µM*	?	-10.9%	?
Cc1cc(CNC(=O)CC2C(=O)NCCN2Cc2ccccc2)nn1C (stereo not drawn)	-1.5	3.6	?	-8.8%	·	·
CC(C)C(=O)Nc1cccc(NC(=O)c2cccnc2)c1	3.4	1.5	0.4%	18.6%	-8.4%	26.1%
O=C(O)COc1ccc(S(=O)(=O)N2CCCC2)cc1	-2.1	1.0	?	3.3%	·	·
COc1cc(OC)cc(C(=O)NNC(=O)C2CSC3(C)CCC(=O)N23)c1 (stereo not drawn)	·	·	-22.6%	4.2%	·	·
Cc1ccc(NC(=O)CCSc2nnnn2-c2ccc3c(c2)OCO3)cc1C	12.7	4.0	·	-29.1%	6.1%	-20.5%
COC(=O)CC(c1ccc(C#N)cc1)n1c(C)ccc1C (stereo not drawn)	1.2	-2.4	13.1µM*	9.28µM*	-14.2%[46.1 µM]	-26.9%[46.1 µM]
CCOc1cc(/C=C2\SC(=S)N(C(C(=O)O)c3ccccc3)C2=O)ccc1O (stereo not drawn)	-5.6	-2.1	-5.9%	15.5%	·	·
CN(C)c1c2ccccc2nc2c(F)c(F)c(F)c(F)c12	57.0	33.4*	?	-8.2%	·	·
O=C(Cn1c(=O)c2ccccc2n(CC(=O)Nc2ccc(F)cc2)c1=O)NCCc1ccccc1	·	·	·	·	11.9%[46.1 µM]	-1.9%[46.1 µM]
Cc1ccccc1N=C(N)Nc1ccccc1C	·	·	10.4µM*	?	·	·
CC(C)c1ccc(NC(=S)N(C)CCc2ccccn2)cc1	88.1*	29.6*	56.0%[5.75 µM]	23.6%	?	-27.4%[46.1 µM]
O=S(=O)(c1ccc2c(c1)C(=NO)c1cc(S(=O)(=O)N3CCCCC3)ccc1-2)N1CCCCC1	-12.4	5.6	?	8.28µM*	6.31µM*	?
CCOc1ccc2nc(NC(=O)Cc3cccs3)sc2c1	83.7*	40.4*	·	97.7%	?	1.1%
COc1ccsc1C(=O)Nc1ccc(F)cc1F	30.9	30.0*	35.3%	35.1%	15.9%	-3.4%[46.1 µM]
COc1ccccc1-c1noc(-c2cccs2)n1	110.7*	44.0*	173.9%	208.2%	-0.5%	3.0%
SMILES	Shiga inhibitor	CHX counter	Pf growth 96h	Pf growth 48h	LASV entry inh	MARV entry inh
CSCCC(N=C(NS(=O)(=O)c1ccc(Br)cc1)c1ccccc1)C(=O)O (stereo not drawn)	-9.5	6.4	10.5%	-7.3%	?	-7.8%
COc1cccc(C(=O)Nc2ccc(F)c(F)c2F)c1	136.2*	34.8*	274.6%	159.1%	12.5%	?
CC(=O)n1cc([C@@H]2C=C(C(=O)NCc3ccccc3)O[C@H](OCCCCO)C2)c2ccccc21	36.7	-0.2	?	?	·	·
COc1ccc2c(c1)c(CC(=O)O)c(C)n2C(=O)c1ccccc1	·	·	·	·	0.2%	?
COc1ccccc1CN1CCN(C(CC(C)C)c2nnnn2Cc2cccs2)CC1 (stereo not drawn)	-1.4	4.4	57.8%	13.1µM*	-1.7%	?
CC(C)COc1ccc(C(=O)Nc2cc3nn(-c4ccccc4)nc3cc2Cl)cc1	·	·	·	·	27.6%[46.1 µM]	3.5%[46.1 µM]
CC(C)N1CCN(Cc2cnc(N3CCCC3)s2)CC1CCO (stereo not drawn)	-7.4	-3.1	9.28µM*	7.6%	16.7%	26.6%[46.1 µM]
Cc1ccc(C)n1NC(=O)c1ccccc1O	36.3	3.3	9.28µM*	?	·	·
O=C(O)c1cc(NC(=O)c2ccc(Br)cc2)cc(NC(=O)c2ccc(Br)cc2)c1	-5.9	-2.8	62.6%	16.5%	·	·
CCOc1ccc(CCNC(=O)COC(=O)/C=C/c2ccco2)cc1OCC	-10.3	2.2	7.38µM*	8.28µM*	·	·
O=C(NNC1=Nc2ccccc2SC1)c1ccc(Cl)cc1	-7.8	-4.6	?	?	?	?
CCc1ccc2c(c1)C(=O)CCC2	·	·	·	·	26.0%[46.1 µM]	1.0%[46.1 µM]
Cc1ccc(/C=N/NC(=O)c2cccs2)cc1[N+](=O)[O-]	78.4*	39.4*	137.9%	72.3%	-2.2%	23.1%
CN=C(Nc1cc(C)nn1CCC#N)c1ccccc1	3.0	-2.1	·	·	12.6%	4.8%
O=C(N/N=C/c1ccccc1F)c1cc2c(ccc3ccccc32)o1	-9.0	12.3	-27.9%	2.9%	·	·
COc1ccnc(Oc2ccc3ccccc3c2)c1C#N	59.7*	61.5*	33.2%	37.9%	1.3%	29.8%
Oc1ccc(Nc2ncnc3ccccc23)cc1	18.5	9.8	137.0%	4.3%	·	·
O=C(CN1C(=O)NC2(CCCC2)C1=O)NNC(=O)c1ccc(F)cc1	·	·	22.2%	-4.8%	-12.9%	-1.8%[46.1 µM]
COc1ccc(C)cc1NCc1cccc(OC)c1OC	-4.5	-2.9	?	?	5.0%	-8.8%
COc1ccc2c3c(c(=O)oc2c1)C1O[C@](c2ccsc2)(Cc2cc(C#N)ccc21)O3	i	-2.5	26.7%[5.75 µM]	?	·	·
O=C(CCN1CCN(Cc2ccccc2)CC1)NNC(=O)Nc1cccc(Cl)c1	-6.4	7.2	156.0%	?	-10.3%[46.1 µM]	0.2%[46.1 µM]
COc1ccc(OC)c(NC(=O)C2CCN(S(=O)(=O)c3ccc4c(c3)CC(C)N4C(C)=O)CC2)c1 (stereo not drawn)	9.1	-1.7	14.7µM*	?	-12.2%[46.1 µM]	2.8%[46.1 µM]
Cc1ccc(S(=O)(=O)Oc2ccc(C)cc2/C=N/N=C2\NC(=O)C(C)S2)cc1 (stereo not drawn)	72.6*	30.2*	?	31.9%	13.7%	?
CC1=C(C)CC(C(=O)NCC(=O)c2ccccc2)C(C(=O)O)C1 (stereo not drawn)	70.1*	39.6*	233.1%	·	13.3%	1.4%
Nc1cccnc1Oc1ccc(F)cc1	25.2	14.0*	18.4%	1.2%	18.5%[46.1 µM]	-23.1%[46.1 µM]
SMILES	Shiga inhibitor	CHX counter	Pf growth 96h	Pf growth 48h	LASV entry inh	MARV entry inh
COc1ccc(C2=NN(CC(=O)Nc3ccccc3C)C(=O)CC2)cc1	12.3	11.7*	?	4.15µM*	-18.0%	-30.7%[46.1 µM]
COc1ccc(C2OC(=O)CC2C(=O)NCc2ccc(Cl)cc2)cc1OC (stereo not drawn)	84.6*	34.0*	39.0%	107.6%	?	?
Cn1cnnc1SCC(=O)c1c[nH]c2ccccc12	62.8	14.6	·	96.4%	-2.7%	?
Cc1csc(NC(=O)CSc2nsc(SCC(=O)Nc3nc(C)cs3)c2C#N)n1	117.4*	41.2*	-23.3%	244.7%	-12.0%	-2.8%
CCOc1ccc(CN2C(=O)c3ccccc3Sc3ccc(C(=O)NCc4ccc(C)cc4)cc32)cc1	-3.3	11.0	·	·	?	10µM*
Cn1cccc1/C=N/NC(=O)c1cccs1	74.4*	42.2*	40.1%	80.1%	·	·
